The record followed here is ChEMBL document CHEMBL1961873, “Compounds: GSK PKIS; Assays: Nanosyn kinase panel” (2012).

Assay [1] concerns the target RAF proto-oncogene serine/threonine-protein kinase (Homo sapiens) (UniProt P04049). The following applies: at 1 µM.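 Further: values are the mean percent inhibition of CRAF.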
Assay [2] has as its target T1, Interleukin-1 receptor-associated kinase 4 (Homo sapiens) (UniProt Q9NWZ3).
T1 sequence (whole entry): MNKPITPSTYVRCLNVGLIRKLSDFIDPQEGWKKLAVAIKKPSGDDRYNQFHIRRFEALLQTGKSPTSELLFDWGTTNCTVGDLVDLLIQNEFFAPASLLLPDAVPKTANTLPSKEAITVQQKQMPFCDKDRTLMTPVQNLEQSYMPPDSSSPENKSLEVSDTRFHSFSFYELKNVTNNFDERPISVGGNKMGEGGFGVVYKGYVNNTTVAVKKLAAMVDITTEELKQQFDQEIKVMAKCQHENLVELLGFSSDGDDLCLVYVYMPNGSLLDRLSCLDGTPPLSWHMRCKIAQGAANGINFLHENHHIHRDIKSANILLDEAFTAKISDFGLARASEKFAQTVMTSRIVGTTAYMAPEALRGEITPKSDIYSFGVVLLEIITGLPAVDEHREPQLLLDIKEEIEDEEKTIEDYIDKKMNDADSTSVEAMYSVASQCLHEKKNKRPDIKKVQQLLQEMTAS
The following applies: at 0.1 µM.

Assay [3] has as its target T1, Interleukin-1 receptor-associated kinase 4 (Homo sapiens). The following applies: at 1 µM.
For assay [4], the target named is Leucine-rich repeat serine/threonine-protein kinase 2 (Homo sapiens) (UniProt Q5S007). The following applies: at 0.1 µM.
Assay [5] shares this target. The following applies: at 1 µM.
Assay [6] relates to Leucine-rich repeat serine/threonine-protein kinase 2 (Homo sapiens), Q5S007 [G2019S]. The following applies: at 0.1 µM.
The test system is the same in assay [7]. The following applies: at 1 µM.

What is called inhibition is the relative decrease from the control value, in per cent.

Chain of RAF proto-oncogene serine/threonine-protein kinase (Homo sapiens) (P04049 whole entry): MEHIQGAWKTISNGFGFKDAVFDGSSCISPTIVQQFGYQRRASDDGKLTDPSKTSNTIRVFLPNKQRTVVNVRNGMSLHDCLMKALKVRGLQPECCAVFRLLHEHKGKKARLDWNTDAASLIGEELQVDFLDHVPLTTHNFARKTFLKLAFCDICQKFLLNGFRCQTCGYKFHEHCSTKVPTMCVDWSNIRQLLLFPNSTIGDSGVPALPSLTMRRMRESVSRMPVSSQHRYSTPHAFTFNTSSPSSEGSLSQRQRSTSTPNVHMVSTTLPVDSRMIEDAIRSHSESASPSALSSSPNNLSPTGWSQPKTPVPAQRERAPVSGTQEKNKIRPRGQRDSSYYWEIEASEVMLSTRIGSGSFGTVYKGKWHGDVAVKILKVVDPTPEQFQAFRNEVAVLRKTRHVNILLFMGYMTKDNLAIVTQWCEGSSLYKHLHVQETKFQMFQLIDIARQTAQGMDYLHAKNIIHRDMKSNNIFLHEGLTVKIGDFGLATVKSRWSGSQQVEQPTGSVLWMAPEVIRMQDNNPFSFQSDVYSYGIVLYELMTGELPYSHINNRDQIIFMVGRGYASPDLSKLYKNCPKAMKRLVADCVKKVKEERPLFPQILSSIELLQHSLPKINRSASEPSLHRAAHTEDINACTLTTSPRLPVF
Chain of Leucine-rich repeat serine/threonine-protein kinase 2 (Homo sapiens) (Q5S007 whole entry): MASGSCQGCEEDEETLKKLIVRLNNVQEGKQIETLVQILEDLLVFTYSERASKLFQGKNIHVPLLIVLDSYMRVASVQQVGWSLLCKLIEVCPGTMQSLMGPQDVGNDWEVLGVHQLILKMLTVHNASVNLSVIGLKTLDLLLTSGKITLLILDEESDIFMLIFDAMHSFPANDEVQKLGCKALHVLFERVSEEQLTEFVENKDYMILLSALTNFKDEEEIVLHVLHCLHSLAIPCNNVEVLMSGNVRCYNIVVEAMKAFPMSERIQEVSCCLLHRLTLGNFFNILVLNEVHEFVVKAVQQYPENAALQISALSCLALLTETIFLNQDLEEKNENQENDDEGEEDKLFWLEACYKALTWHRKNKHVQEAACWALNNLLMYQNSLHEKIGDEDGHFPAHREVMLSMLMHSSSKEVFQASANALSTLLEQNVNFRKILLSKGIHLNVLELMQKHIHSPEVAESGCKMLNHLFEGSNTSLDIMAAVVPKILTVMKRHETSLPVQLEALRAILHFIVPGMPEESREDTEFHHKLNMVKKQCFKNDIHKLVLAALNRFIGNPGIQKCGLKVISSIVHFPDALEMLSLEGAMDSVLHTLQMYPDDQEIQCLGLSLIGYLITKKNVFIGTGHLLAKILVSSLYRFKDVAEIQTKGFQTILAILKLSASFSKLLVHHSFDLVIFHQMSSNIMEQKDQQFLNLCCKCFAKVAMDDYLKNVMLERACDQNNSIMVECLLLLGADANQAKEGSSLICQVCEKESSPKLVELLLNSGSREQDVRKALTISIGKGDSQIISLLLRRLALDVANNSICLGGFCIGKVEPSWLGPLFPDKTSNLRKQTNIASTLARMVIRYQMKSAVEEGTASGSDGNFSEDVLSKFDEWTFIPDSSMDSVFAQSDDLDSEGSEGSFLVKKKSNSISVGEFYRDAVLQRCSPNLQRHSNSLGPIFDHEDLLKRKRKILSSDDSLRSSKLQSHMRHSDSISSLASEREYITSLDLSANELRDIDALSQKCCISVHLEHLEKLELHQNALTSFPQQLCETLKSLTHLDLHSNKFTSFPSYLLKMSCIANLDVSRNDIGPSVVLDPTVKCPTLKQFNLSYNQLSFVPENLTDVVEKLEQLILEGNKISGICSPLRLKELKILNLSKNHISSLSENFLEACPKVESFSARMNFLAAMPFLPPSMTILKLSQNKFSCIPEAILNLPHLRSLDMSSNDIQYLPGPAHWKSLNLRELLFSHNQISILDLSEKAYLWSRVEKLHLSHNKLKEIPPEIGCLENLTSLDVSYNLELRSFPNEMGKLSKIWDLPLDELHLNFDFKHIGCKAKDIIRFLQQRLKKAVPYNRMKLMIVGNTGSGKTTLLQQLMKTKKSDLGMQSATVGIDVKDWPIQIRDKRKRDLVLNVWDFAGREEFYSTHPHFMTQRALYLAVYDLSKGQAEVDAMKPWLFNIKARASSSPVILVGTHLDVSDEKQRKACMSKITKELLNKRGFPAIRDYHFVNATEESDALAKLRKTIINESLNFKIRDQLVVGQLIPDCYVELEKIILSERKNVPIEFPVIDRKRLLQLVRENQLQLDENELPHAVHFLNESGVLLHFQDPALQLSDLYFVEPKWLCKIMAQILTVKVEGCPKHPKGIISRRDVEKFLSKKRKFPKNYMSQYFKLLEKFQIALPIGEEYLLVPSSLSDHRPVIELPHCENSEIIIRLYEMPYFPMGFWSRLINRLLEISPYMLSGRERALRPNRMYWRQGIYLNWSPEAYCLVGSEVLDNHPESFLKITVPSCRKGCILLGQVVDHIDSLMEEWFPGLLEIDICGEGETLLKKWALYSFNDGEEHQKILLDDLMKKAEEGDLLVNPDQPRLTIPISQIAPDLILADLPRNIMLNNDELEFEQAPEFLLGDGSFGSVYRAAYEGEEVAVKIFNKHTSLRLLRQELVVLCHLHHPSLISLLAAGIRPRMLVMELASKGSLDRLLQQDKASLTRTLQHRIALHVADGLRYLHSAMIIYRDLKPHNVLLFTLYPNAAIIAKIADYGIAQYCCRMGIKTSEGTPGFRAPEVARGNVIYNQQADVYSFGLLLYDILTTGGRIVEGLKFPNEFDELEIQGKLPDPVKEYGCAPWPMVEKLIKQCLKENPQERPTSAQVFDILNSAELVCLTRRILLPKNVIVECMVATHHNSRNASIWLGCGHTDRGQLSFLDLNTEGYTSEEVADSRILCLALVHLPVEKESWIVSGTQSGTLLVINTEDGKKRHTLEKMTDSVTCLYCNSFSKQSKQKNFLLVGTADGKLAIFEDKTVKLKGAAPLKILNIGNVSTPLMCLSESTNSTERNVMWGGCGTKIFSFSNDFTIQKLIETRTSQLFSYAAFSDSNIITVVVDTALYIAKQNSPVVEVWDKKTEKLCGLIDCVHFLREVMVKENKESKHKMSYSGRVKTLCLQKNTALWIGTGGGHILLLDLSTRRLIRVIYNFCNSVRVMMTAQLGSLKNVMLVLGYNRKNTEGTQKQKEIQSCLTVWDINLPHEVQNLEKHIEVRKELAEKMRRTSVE
Chain of Leucine-rich repeat serine/threonine-protein kinase 2 (Homo sapiens), Q5S007 [G2019S] (Q5S007 whole entry G2019S): as the sequence (Q5S007 whole entry) above, with G2019S counted along it

`CN(C)C(=O)O[C@H]1CN[C@H](C#Cc2cc3ncnc(Nc4ccc(OCc5cccc(F)c5)c(Cl)c4)c3s2)C1`: the inhibition was 5.68% in assay [1]; -3.18% in assay [2]; 1.16% in assay [3]; 1.64% in assay [4]; 2.05% in assay [5]; 4.13% in assay [6]. The inhibition in assay [7] was 6.83%.

With `CCn1c(-c2nonc2N)nc2c(C#CC(C)(C)O)nc(OCCNC)cc21`, the inhibition in assay [1] is 0.54%; in assay [2], 2.16%; in assay [3], 3.06%; in assay [4] it was -2.14%; in assay [5], 0.49%; in assay [6], -0.46%. For the same compound, the inhibition in assay [7] was 2.51%.

Consider `CCS(=O)(=O)c1ccc(OC)c(Nc2ncc(-c3cccc(OC)c3)o2)c1`, for which the inhibition in assay [1] is -3.45%; in assay [2], -4.04%; in assay [3], 2.08%; in assay [4], 5.57%; in assay [5], 20.2%; in assay [6], 7.7%. In assay [7], the inhibition stood at 42.6%.

Consider `Cc1nc(-c2ccccc2)n2nc(NCCCN3CCOCC3)ncc12`, for which the inhibition was 3.81% in assay [1]; 1.72% in assay [2]; 1.58% in assay [3]; 0.1% in assay [4]; 5.23% in assay [5]; 2.23% in assay [6]. Moreover, in assay [7], the inhibition was found to be 6.32%.

For the compound `CN(c1ccc(NC(=O)Nc2ccc(OC(F)(F)F)cc2)cc1)c1ccnc(Nc2cccc(S(N)(=O)=O)c2)n1`, the inhibition was -4.06% in assay [1]; 1.26% in assay [2]; 2.86% in assay [3]; 4.25% in assay [4]; 27.6% in assay [5]; 3.86% in assay [6]. For the same compound, the inhibition in assay [7] was found to be 17.2%.

As for `NS(=O)(=O)c1cccc(Nc2cc(-c3ccc(F)cc3)n[nH]2)c1`, the inhibition was -8.3% in assay [1]; -1.86% in assay [2]; 1.25% in assay [3]; 4.6% in assay [4]; 10.5% in assay [5]; 5.16% in assay [6]. For the same compound, in assay [7], the inhibition was 12.2%.

For the compound `COc1cccc(-n2ncc3c(N/N=C/c4ccc(S(C)(=O)=O)cc4)ncnc32)c1`, the inhibition in assay [1] is -5.96%; in assay [2] it was -3.29%; in assay [3], 1.12%; in assay [4] it was -1.93%; in assay [5], -1.56%; in assay [6], 2.72%. Also, in assay [7], the inhibition is 6.75%.

Take `CCCN1CCCC(c2ccc(Nc3nc(Nc4cc(F)ccc4C(N)=O)c4cc[nH]c4n3)c(OC)c2)C1` (configuration not stated): the inhibition in assay [1] was -4.64%; in assay [2], 3.05%; in assay [3] it was 3.34%; in assay [4], 86.9%; in assay [5], 88.3%; in assay [6] it was 80.5%. The inhibition in assay [7] stood at 83.5%.

Turning to `NC(=O)c1cccc(Nc2nccc(Nc3cccc(F)c3)n2)c1`, the inhibition in assay [1] was -1.43%; in assay [2], 0.1%; in assay [3] it was 2.52%; in assay [4] it was -0.11%; in assay [5] it was 10%; in assay [6] it was 1.9%. Also, the inhibition in assay [7] amounted to 18.2%.

For `COc1cc2ncnc(Nc3ccc4c(cnn4Cc4ccccc4)c3)c2cc1OC`, the inhibition in assay [1] was -1.93%; in assay [2] it was 0.58%; in assay [3], 1.32%; in assay [4] it was 3.78%; in assay [5], 14.3%; in assay [6] it was 6.86%. In assay [7], the inhibition was determined as 13.8%.

Regarding `Nc1nccc(C#Cc2cncnc2Nc2ccc(OCc3cccc(F)c3)c(Cl)c2)n1`, the inhibition is -0.28% in assay [1]; 0.44% in assay [2]; 2.48% in assay [3]; 7.72% in assay [4]; 11.1% in assay [5]; 8.54% in assay [6]. In addition, in assay [7], the inhibition was 14%.

For `Cc1cc(O)cc(C)c1/C=C/c1cncc(C(=O)N(C)C)c1`, the inhibition in assay [1] is -5.4%; in assay [2] it was -1.62%; in assay [3], 2.21%; in assay [4], 4.81%; in assay [5], 7.82%; in assay [6], 3.29%. Also, the inhibition in assay [7] amounted to 7.6%.

For the compound `O=C1Nc2ccc(-c3cccnc3)cc2C1=Cc1cc(Br)c(O)c(Br)c1`, the inhibition is 21.8% in assay [1]; -1.88% in assay [2]; 4.22% in assay [3]; 23.2% in assay [4]; 22.3% in assay [5]; 47.2% in assay [6]. Moreover, in assay [7], the inhibition was found to be 61.3%.

Consider `CC(C)c1ccc(Nc2nccc(-c3cnn4ncccc34)n2)cc1`, for which the inhibition in assay [1] is 2.26%; in assay [2], -2.06%; in assay [3], 1.84%; in assay [4], 9.89%; in assay [5], 17.9%; in assay [6], 11.6%. Also, the inhibition in assay [7] is 44.5%.

`Cc1ccc(Nc2ccnc(Nc3cccc(C(N)=O)c3)n2)cc1O`: the inhibition in assay [1] is 4.38%; in assay [2], -2.94%; in assay [3] it was 6.55%; in assay [4], 0.74%; in assay [5], 9.44%; in assay [6] it was 2.08%. In addition, in assay [7], the inhibition turned out to be 26.1%.

For the compound `COc1cccc(-n2nc(C)c3c(N/N=C(\C)c4ccncc4)ncnc32)c1`, the inhibition is -2.83% in assay [1]; -0.08% in assay [2]; 0.93% in assay [3]; 2.29% in assay [4]; 4.69% in assay [5]; 2.88% in assay [6]. In assay [7], the inhibition was 4.64%.
